In the library only some 2.2% were active in any assay of this set; here they are far more common.
LGR2 antag: blocks bursicon-induced cAMP signaling via Drosophila LGR2. HEK293 LGR2, CRE-luciferase, bursicon-stimulated, 4 h. inhibition, % at 9.99 µM. 380,000 compounds, 0.35% hits. AID 720647;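 active = drop in luminescence signal, shown as inhibition above about 50% in the replicate tests, limit read from the data, passing the limit was not always enough; inconclusive = probably only some replicates passing the limit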;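 note: agonist challenge used bursicon conditioned medium at about half maximal strength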
LMP1 NFkB inh: reduces LMP1-driven NF-kappaB luciferase signal | LMP1-induced NF-kappaB luciferase reporter cells, luminescence | inhibition, % at 12.5 µM | 350,000 compounds, 0.69% hits; in the data active = inhibition above about 41%; inconclusive = no clear call, values can overlap the other calls
PAX8 inh HTS: PAX8 transcriptional activity inhibition; RMG-I TPO-luciferase reporter, SteadyGlo, 24 h; inhibition, % at 12.6 µM; 360,000 compounds, 1.2% hits;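 active = mean replicate inhibition at least 60% with every replicate also reaching 60%; inconclusive = only one of the two criteria is met; inactive = mean below 60% and not all replicates reaching 60%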;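 note: luciferase light reporting Pax8 driven TPO promoter activity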
EWS-Fli inh: EWS/Fli transcriptional activity inhibition | 350,000 compounds, 0.67% hits | inhibition, % at 12.6 µM | AID 651661 | A673 NR0B1-luciferase reporter, viability-normalised;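 active = mean inhibition of at least 50% after viability correction, with every replicate also passing that limit; inconclusive = mean reaches 50% but only one of two replicates passes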;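 note: firefly luciferase signal divided by Alamar Blue viability fluorescence both relative to DMSO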
MITF TRPM1 inh: MITF TRPM1 promoter inhibition in SK-MEL-5 cells; SK-MEL-5 TRPM1 promoter luciferase, 24 h; 330,000 compounds, 0.83% hits; AID 488899; inhibition, % at 12.5 µM;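 active = mean inhibition across replicates of 60% or more, whatever share of single replicates reaches that level; inconclusive = some that reach 60%, reason not given; inactive = mean inhibition across replicates below 60%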
PGC1a acetyl inh: PGC1a acetylation modulation, inhibitor mode | U2OS PGC1a acetylation, AlphaScreen anti-acetyl-lysine; with virally co-expressed GCN5 acetyltransferase | inhibition, % at 15.6 µM | 350,000 compounds, 0.17% hits;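 active = every replicate shows inhibition of at least 40%; inconclusive = mean inhibition at least 40% but some replicate below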
DNA binding: small molecule DNA binding by fluorescence polarization | shares compounds with EWS-Fli inh | salmon sperm DNA acridine orange fluorescence polarization | AC35, µM (doses to about 68 µM) | 640 compounds, 2% hits;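 active = fitted curve reaches a 35% signal fall AC35 below twice the sample's top valid tested dose, actives reach about 48 µM in these data; inactive = the rest, including activity in the rising direction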;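 note: lower polarization ratio signals compound binding to DNA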
Hits are given with their value; – = inactive; ? = inconclusive; · = not tested or not shown; ! = not active in a repeat.

SMILES | LGR2 antag | LMP1 NFkB inh | PAX8 inh HTS | EWS-Fli inh | MITF TRPM1 inh | PGC1a acetyl inh | DNA binding
CN1CCN(c2ccc(Nc3ccnc4cc(Cl)ccc34)cc2)CC1 | – | – | – | – | – | – | ·
C[C@@H]1CN([C@@H](C)CO)C(=O)c2cccc(NS(=O)(=O)c3ccc(Cl)cc3)c2O[C@@H]1CN(C)Cc1ccc(C(=O)Nc2ccccc2N)cc1 | – | · | · | 53.1 | · | – | –
C[C@H]1CN([C@@H](C)CO)C(=O)c2cccc(NC(=O)c3ccc(-c4nccs4)cc3)c2O[C@@H]1CN(C)Cc1ccc(C(=O)Nc2ccccc2N)cc1 | – | · | · | 52 | · | – | –
CCC(=O)OCCNc1cc(Sc2nc3ccccc3s2)c2nonc2c1[N+](=O)[O-] | – | – | · | · | – | – | ·
COc1cccc(S(=O)(=O)N[C@@H]2CC[C@H](CC(=O)NCc3ccc(Cl)cc3)O[C@H]2CO)c1 | – | · | – | – | · | – | ·
COc1cccc(S(=O)(=O)N(C)C[C@H]2OCc3cnnn3CCCC(=O)N([C@@H](C)CO)C[C@H]2C)c1 | – | – | – | 60.4! | · | – | –
Cc1ccc2oc(/N=C(\N)NC(=O)C(C)(C)C)nc2c1 | 100 | 66 | – | 85 | 72 | – | –
Cc1noc(C)c1NC(=O)Nc1ccc2c(c1)C(=O)N([C@@H](C)CO)C[C@@H](C)[C@@H](CN(C)Cc1ccccc1)OCCCC[C@@H](C)O2 | – | · | – | – | · | – | ·
O=C(CCCN1C(=O)/C(=C/c2ccccc2Cl)SC1=S)NNC(=O)c1ccc(Cl)cc1 | – | – | – | 74 | – | – | –
COC(=O)c1ccccc1-c1c2ccc(=N)cc-2oc2cc(N)ccc12 | – | – | 96.0 | 85.5 | – | – | <0.03µM
Cc1ccc(/C=C2\SC(=S)N(CCC(=O)NNC(=O)c3ccccc3O)C2=O)cc1 | – | – | – | 51 | – | – | –
CCCCCCN(C(=O)CCCCCN1C(=O)NC(c2ccc(-c3ccccc3)cc2)C(C(=O)OCc2ccccc2)=C1C)C(C(=O)NCCCC)c1ccc(-c2ccccc2)cc1 (centres undefined) | – | · | – | – | · | · | ·
O=C(Nc1ccc(NC(=O)c2cc3ccccc3o2)cc1)c1ccc2c(c1)OCCO2 | – | – | – | 58.5 | – | · | –
CN(C)CC1CCC/C(=C\c2ccc(OC(=O)c3ccc(Cl)cc3)cc2)C1=O (centres undefined) | – | – | · | 58.9 | 91.5 | · | –
O=C(O)c1ccc(N/N=C/c2cc(Br)cs2)cc1 | – | – | – | 65 | – | – | –
CO[C@@H]1CN(C)C(=O)c2cc(NS(C)(=O)=O)ccc2OC[C@H](C)N(Cc2cocn2)C[C@H]1C | – | · | – | – | · | – | ·
COc1ccc(C(=O)CN2C(=O)c3ccccc3S2(=O)=O)cc1 | 101 | · | 93 | 87 | · | – | –
CCCSc1cc(NCCOC(=O)CCC)c([N+](=O)[O-])c2nonc12 | – | – | – | · | – | · | ·
CCCCN1C(=N)N([C@@H](C)CN2CCC[C@H]2CN2C(N)=NC[C@@H]2Cc2ccccc2)C[C@H]1Cc1ccccc1 | – | – | – | – | · | · | ·
Cc1cc(C(=O)NNC(=O)c2ccc(S(=O)(=O)N(C)C)cc2)c(C)o1 | – | – | – | 74 | – | · | –
CCC(=O)NC(c1ccc(OC)c(OC)c1)c1cc(Cl)c2cccnc2c1O (centres undefined) | · | – | – | – | – | · | ·
C[C@H]1O[C@@H](O[C@H]2[C@@H](O)C[C@H](O[C@H]3[C@@H](O)C[C@H](O[C@H]4CC[C@@]5(C)[C@H](CC[C@@H]6[C@@H]5C[C@@H](O)[C@]5(C)[C@@H](C7=CC(=O)OC7)CC[C@]65O)C4)O[C@@H]3C)O[C@@H]2C)C[C@H](O)[C@@H]1O | 84.5 | 81.5 | 109.4 | 65.8 | 67.2 | · | –
Cc1ccc(S(=O)(=O)N[C@H]2C=C[C@H](CC(=O)NCc3ccncn3)O[C@@H]2CO)cc1 | – | · | – | – | · | – | ·
C[C@@H]1CN([C@H](C)CO)C(=O)Cc2cc(NC(=O)c3ccncc3)ccc2O[C@H]1CN(C)S(=O)(=O)c1ccc(Cl)cc1 | – | · | – | – | · | – | ·
CC(C)NC(=O)N[C@@H]1CC[C@H](CC(=O)N2CCCCC2)O[C@H]1CO | – | · | – | – | · | · | ·
SMILES | LGR2 antag | LMP1 NFkB inh | PAX8 inh HTS | EWS-Fli inh | MITF TRPM1 inh | PGC1a acetyl inh | DNA binding
CO[C@@H]1CN(C)C(=O)c2ccc(NC(=O)Nc3c(C)noc3C)cc2OC[C@@H](C)N(C)C[C@@H]1C | – | · | · | – | · | – | ·
C[C@H]1CN([C@@H](C)CO)C(=O)Cc2cc(NS(=O)(=O)c3cccs3)ccc2O[C@@H]1CN(C)Cc1ccc(C(F)(F)F)cc1 | – | · | – | – | · | – | ·
O=C1C(=O)N(CCS(=O)(=O)c2ccccc2)c2ccccc21 | – | – | – | 61.0 | – | – | –
COc1ccccc1-c1ccc2c(c1)O[C@@H](CN(C)C(=O)Nc1cccc(F)c1)[C@H](C)CN([C@@H](C)CO)S2(=O)=O | – | · | · | – | · | – | ·
C[C@H](CO)N1C[C@H](C)[C@@H](CN(C)C(=O)Cc2ccccc2)Oc2cc(C#CC3(O)CCCC3)ccc2S1(=O)=O | – | · | · | – | · | – | ·
C[C@H](CO)N1C[C@H](C)[C@@H](CN(C)Cc2ccc(C(=O)O)cc2)Oc2ccc(NS(=O)(=O)c3ccc(F)cc3)cc2CC1=O | – | · | – | · | · | – | ·
Cc1ccsc1/C=N/Nc1cccc(C(=O)O)c1 | 88 | 66 | 90 | 66 | 96 | · | –
BrC(=C\c1ccccc1)/C=N/n1cnnc1 | 86 | ? | 95 | 68 | 83 | · | –
CCCn1c(C)cc(C(=O)CN2C(=O)c3ccccc3S2(=O)=O)c1C | 56 | 82 | 96 | 82 | · | – | –
C[C@H](CO)N1C[C@H](C)[C@H](CN(C)Cc2ccc(C(=O)Nc3ccccc3N)cc2)Oc2c(cccc2N(C)C)C1=O | – | · | – | 54 | · | – | –
O=C1/C(=C\c2ccc(Cl)cc2)CCC1CNc1ccc(Cl)cc1 (centres undefined) | – | – | – | – | – | · | ·
COc1ccc(-c2cnc3c(NC=O)cc(-c4ccc(S(C)(=O)=O)cc4)cn23)cc1OC | – | · | – | – | · | – | ·
COc1ccc2c3c([nH]c2c1)[C@@H](CO)N(C(=O)C1CCCC1)CC31CN(C(=O)c2ccncc2)C1 | – | · | – | – | · | · | ·
O=C1c2ccccc2C(=O)N1CCCCNc1ccccc1 | – | – | – | 57 | – | – | –
COC(=O)c1cccc(NC(=O)NC(=O)c2ccc(Cl)cc2)c1 | – | – | – | 87 | – | – | –
C[C@@H]1CN([C@H](C)CO)C(=O)CCCn2nncc2CO[C@@H]1CN(C)Cc1cccc(C(=O)O)c1 | – | · | – | – | · | – | ·

Screening results: PubChem, Broad Institute
